This passage reports binding signal results from PMC8384837, “Expanding the binding specificity for RNA recognition by a PUF domain”.

Holding throughout (experiment): yeast three-hybrid, YBZ-1, SC-Leu-His + 0.5 mM 3-AT, 4 days
Holding throughout (details): tags: N-Gal4 AD-HA kept; label: inside an RPR1-promoter hybrid RNA with tandem MS2 sites; ssRNA

In assay [1] the target is PUM1 PUF domain R4-ALG (Homo sapiens, UniProt Q14671 828-1176, N971A;H972L;Q975G). The method, boiled down: (§1)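 Repeat regions from input (SC-Leu) and selection (SC-Leu-His + 0.5 mM 3-AT) plates were PCR-amplified and Illumina-sequenced after four days of growth. The cells were strain YBZ-1 with a LexA–MS2 coat fusion and a HIS3 reporter, co-expressing Pumilio-1 PUF domain libraries and matching RNA elements from a centromeric plasmid. The interaction score is the log change in variant frequency from input to selection, taken in log2 with a pseudocount of 1 for absent variants.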

Assay [2] concerns the target PUM1 PUF domain R5-VRV (Homo sapiens, UniProt Q14671 828-1176, C1007V;Q1011V). The method, boiled down: as §1
Assay [3] addresses T1, PUM1 PUF domain R6-DWQ (Homo sapiens, UniProt Q14671 828-1176, N1043D;Y1044W).
T1 sequence: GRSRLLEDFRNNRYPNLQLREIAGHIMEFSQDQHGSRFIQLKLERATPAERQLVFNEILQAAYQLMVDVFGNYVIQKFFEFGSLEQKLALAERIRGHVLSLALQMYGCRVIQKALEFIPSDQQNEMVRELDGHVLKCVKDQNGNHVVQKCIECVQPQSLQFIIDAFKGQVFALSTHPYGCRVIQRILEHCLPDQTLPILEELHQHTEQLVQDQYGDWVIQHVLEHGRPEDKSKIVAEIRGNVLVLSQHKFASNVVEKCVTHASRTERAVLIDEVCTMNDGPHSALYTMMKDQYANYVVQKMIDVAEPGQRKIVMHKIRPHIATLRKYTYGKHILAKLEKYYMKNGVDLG
Summed up:
as §1

Assay [4] deals with PUM1 PUF domain R5-MKR (Homo sapiens, UniProt Q14671 828-1176, C1007M;R1008K;Q1011R). The method, boiled down: as §1
Assay [5] deals with PUM1 PUF domain R5-GQQ (Homo sapiens, UniProt Q14671 828-1176, C1007G;R1008Q). The method, boiled down:
as §1

Assay [6] has as its target PUM1 PUF domain R5-EKL (Homo sapiens, UniProt Q14671 828-1176, C1007E;R1008K;Q1011L). The method, boiled down:
as §1

Assay [7] has as its target PUM1 PUF domain R3-QRR (Homo sapiens, UniProt Q14671 828-1176, C935Q;Q939R). Summed up: as §1
For assay [8], the target named is PUM1 PUF domain R1-NFR (Homo sapiens, UniProt Q14671 828-1176, S863N;R864F;Q867R). The method, boiled down: as §1
The target of assay [9] is PUM1 PUF domain R5-GYV (Homo sapiens, UniProt Q14671 828-1176, C1007G;R1008Y;Q1011V). Summed up: as §1
Assay [10] addresses PUM1 PUF domain R5-PWL (Homo sapiens, UniProt Q14671 828-1176, C1007P;R1008W;Q1011L). Summed up: as §1

With “GGCUAGAACUAGUGGAUCCCCCGGCGCCCGGCGGCUCGAGCCCGGGUAAGUGUAAAUAGUCUGCAUGCCGCCGGGCGCCAUGCCUGCAGGUCGACUCUAGAAAACAUG”, the binding signal in assay [1] was 2.12 log2 enrichment (interaction score); in [2], 3.36 log2 enrichment (interaction score); in [3] it was 2.34 log2 enrichment (interaction score). For “GGCUAGAACUAGUGGAUCCCCCGGCGCCCGGCGGCUCGAGCCCGGGUAAGUGUCAAUAGUCUGCAUGCCGCCGGGCGCCAUGCCUGCAGGUCGACUCUAGAAAACAUG”, the binding signal in assay [4] was 2.84 log2 enrichment (interaction score); in assay [5], 4.12 log2 enrichment (interaction score); in assay [6], 2.47 log2 enrichment (interaction score). On to “GGCUAGAACUAGUGGAUCCCCCGGCGCCCGGCGGCUCGAGCCCGGGUAAGUGUAAUUAGUCUGCAUGCCGCCGGGCGCCAUGCCUGCAGGUCGACUCUAGAAAACAUG”, for which the binding signal in [7] is 4.3 log2 enrichment (interaction score). “GGCUAGAACUAGUGGAUCCCCCGGCGCCCGGCGGCUCGAGCCCGGGUAAGUGUAAGUAGUCUGCAUGCCGCCGGGCGCCAUGCCUGCAGGUCGACUCUAGAAAACAUG”: in assay [7], the binding signal was 3.94 log2 enrichment (interaction score). Turning to “GGCUAGAACUAGUGGAUCCCCCGGCGCCCGGCGGCUCGAGCCCGGGUAAGUGUAAAUCGUCUGCAUGCCGCCGGGCGCCAUGCCUGCAGGUCGACUCUAGAAAACAUG”, the binding signal in assay [8] was 6.39 log2 enrichment (interaction score). On to “GGCUAGAACUAGUGGAUCCCCCGGCGCCCGGCGGCUCGAGCCCGGGUAAGUGUGAAUAGUCUGCAUGCCGCCGGGCGCCAUGCCUGCAGGUCGACUCUAGAAAACAUG”, for which the binding signal in assay [9] is 2.9 log2 enrichment (interaction score). Regarding “GGCUAGAACUAGUGGAUCCCCCGGCGCCCGGCGGCUCGAGCCCGGGUAAGUGCAAAUAGUCUGCAUGCCGCCGGGCGCCAUGCCUGCAGGUCGACUCUAGAAAACAUG”, in assay [3], the binding signal is 2.44 log2 enrichment (interaction score). With “GGCUAGAACUAGUGGAUCCCCCGGCGCCCGGCGGCUCGAGCCCGGGUAAGUGUUAAUAGUCUGCAUGCCGCCGGGCGCCAUGCCUGCAGGUCGACUCUAGAAAACAUG”, the binding signal in assay [4] is 1.52 log2 enrichment (interaction score); in [10], 3.31 log2 enrichment (interaction score).
